PubChem BioAssay AID1159580 (chemical genetic matrix, 2015)
Where “and” joins values, the source holds several entries; their conditions need not be identical. Equal entries are not always repeated. Out of some 5,500 compounds screened, about 2,000 (36%) were called active. About 18% were inconclusive and are not listed. No stated cut-off is given here; in the data, active means normalized growth mostly below about 0.91 (no sharp cut-off); inconclusive means no clear call, values can overlap the other calls; inactive means mostly above about 0.92. The list shows a part of the results.

Test: chemical genetic growth profiling, strain panel (AID 1159580);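 further: tested at 20 µM; growth read once vehicle control cultures reached saturation at 30 °C; 1 = growth at the plate median or of vehicle wells; lower values mean less growth of the strain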
Details: S. cerevisiae deletion strains, growth OD

Measured: normalized growth

COC(=O)[C@@H]1C(O)CC[C@H]2CN3CCc4c([nH]c5ccccc45)[C@@H]3C[C@@H]21 (some centres not stated)
inactive: locus YAL013W, strain DEP1, hits give low values 0.998 | locus YAL021C, strain ccr4, hits give low values 1.01 | locus YAL026C, strain drs2, hits give low values 1.01 | locus YAL030W, strain snc1, hits give low values 1.01 | locus YBL061C, strain skt5, hits give low values 1.01 | locus YBR009C, strain hhf1, hits give low values 0.998 | locus YBR021W, strain FUR4, hits give low values 1.01 | locus YBR023C, strain chs3, hits give low values 1.02 | locus YBR171W, strain sec66, hits give low values 1.02 | locus YBR229C, strain ROT2, hits give low values 0.99 | locus YBR231C, strain swc5, hits give low values 0.999 | locus YBR279W, strain paf1, hits give low values 1.02 | locus YCL011C, strain gbp2, hits give low values 1.01 | locus YCL016C, strain dcc1, hits give low values 1.02 | locus YCL029C, strain bik1, hits give low values 0.993 | locus YCL061C, strain MRC1, hits give low values 1.01 | locus YCL069W, strain vba3, hits give low values 1.01 | locus YCR088W, strain abp1, hits give low values 1.01 | locus YDL005C, strain med2, hits give low values 1.01 | locus YDL035C, strain GPR1, hits give low values 0.994 | locus YDL040C, strain nat1, hits give low values 1.01 | locus YDL074C, strain BRE1, hits give low values 1.01 | locus YDL101C, strain DUN1, hits give low values 0.99 | locus YDL134C, strain PPH21, hits give low values 0.996 | locus YDL185W, strain tfp1, hits give low values 0.971 | locus YDL192W, strain arf1, hits give low values 0.983 | locus YDR001C, strain nth1, hits give low values 1.02 | locus YDR069C, strain doa4, hits give low values 0.999 | locus YDR101C, strain arx1, hits give low values 1 | locus YDR137W, strain rgp1, hits give low values 1.02 | locus YDR150W, strain NUM1, hits give low values 0.973 | locus YDR159W, strain sac3, hits give low values 0.996 | locus YDR162C, strain NBP2, hits give low values 1.02 | locus YDR195W, strain ref2 1.02 | locus YDR297W, strain sur2, hits give low values 1.03 | locus YDR318W, strain mcm21, hits give low values 0.981 | locus YDR334W, strain swr1, hits give low values 1.02 | locus YDR335W, strain msn5, hits give low values 1.02 | locus YDR388W, hits give low values 0.999 | locus YDR392W, strain spt3, hits give low values 0.92 | locus YDR502C, strain sam2, hits give low values 1.01 | locus YEL003W, strain gim4, hits give low values 1.02 | locus YEL037C, strain rad23, hits give low values 1.03 | locus YEL061C, strain CIN8 (second series), hits give low values 1.02 | locus YEL061C, strain CIN8, hits give low values 0.998 | locus YER015W, strain faa2, hits give low values 1.01 | locus YER016W, strain bim1, hits give low values 1.02 | locus YER110C, hits give low values 0.982 | locus YER111C, strain swi4, hits give low values 1.01 | locus YER155C, strain BEM2 (second series), hits give low values 1.01 | locus YER155C, strain BEM2, hits give low values 0.992 | locus YER167W, strain BCK2, hits give low values 0.979 | locus YFR010W, strain ubp6, hits give low values 1.01 | locus YGL078C, strain dbp3, hits give low values 0.982 | locus YGL086W, strain mad1, hits give low values 0.955 | locus YGL167C, strain pmr1, hits give low values 1.01 | locus YGL173C, strain kem1, hits give low values 1 | locus YGL227W, strain vid30, hits give low values 1.02 | locus YGL240W, strain doc1, hits give low values 0.992 | locus YGL248W, strain PDE1, hits give low values 0.982 | locus YGL253W, strain hxk2, hits give low values 1.02 | locus YGR078C, strain PAC10, hits give low values 1 | locus YGR135W, strain pre9, hits give low values 1.01 | locus YGR229C, strain SMI1, hits give low values 1.03 | locus YGR252W, strain gcn5, hits give low values 1.01 | locus YHR013C, strain ard1, hits give low values 1.02 | locus YHR027C, strain rpn1, hits give low values 1.02 | locus YHR030C, strain SLT2, hits give low values 0.991 and 1.02 | locus YHR079C, strain IRE1 (second series), hits give low values 1.01 | locus YHR079C, strain IRE1, hits give low values 1.02 | locus YHR094C, strain hxt1, hits give low values 0.974 | locus YHR129C, strain ARP1, hits give low values 0.998 | locus YHR142W, strain chs7, hits give low values 1.02 | locus YHR200W, strain rpn10, hits give low values 0.988 | locus YIL066C, strain RNR3, hits give low values 0.984 | locus YIL073C, strain SPO22, hits give low values 0.915 | locus YIL125W, strain kgd1, hits give low values 0.981 | locus YIR030C, strain dcg1, hits give low values 0.994 | locus YJL092W, strain hpr5, hits give low values 1.01 | locus YJL095W, strain BCK1 (second series), hits give low values 1 | locus YJL095W, strain BCK1, hits give low values 1.03 and 1.02 | locus YJL115W, strain asf1, hits give low values 1.02 | locus YJL129C, strain trk1, hits give low values 1.03 | locus YJL134W, strain LCB3, hits give low values 0.985 | locus YJL154C, strain vps35, hits give low values 1.02 | locus YJL164C, strain tpk1, hits give low values 0.999 | locus YJL166W, strain qcr8, hits give low values 1.01 | locus YJL168C, strain set2, hits give low values 1 | locus YJL187C, strain SWE1 (second series), hits give low values 0.995 | locus YJL187C, strain SWE1, hits give low values 1.01 | locus YJR043C, strain POL32, hits give low values 0.998 | locus YJR066W, strain TOR1, hits give low values 0.954
